Screen size: about 340,000 compounds; about 1,200 (0.35%) were called active. The sample holds actives, similar compounds and a random draw of the others, so the mix is not that of the screen.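 The calls were made as follows: active = potentiation over 3 SD above the plate norm (cut at about 30% in these data); inactive = the rest.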

In this assay the target is D(2) dopamine receptor (Homo sapiens) (UniProt P14416). Nature of the assay: HTS Assay for Positive Allosteric Modulators of the Human D2 Dopamine Receptor: Primary Screen for Potentiators. Also: 0% is about no effect. To be noted: HEK293 T-REx D2, calcium flux, EC20 dopamine potentiation; at 10 µM; active compounds read high. The procedure, abridged: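 Using a no-wash calcium dye in inducible, force-coupled HEK293 Trex cells expressing D2, we tracked fluorescence each second for 180 s after compound, then for 180 s after EC20 dopamine to detect augmented signalling.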
Sequence of D(2) dopamine receptor (Homo sapiens) (P14416 whole entry, looked up): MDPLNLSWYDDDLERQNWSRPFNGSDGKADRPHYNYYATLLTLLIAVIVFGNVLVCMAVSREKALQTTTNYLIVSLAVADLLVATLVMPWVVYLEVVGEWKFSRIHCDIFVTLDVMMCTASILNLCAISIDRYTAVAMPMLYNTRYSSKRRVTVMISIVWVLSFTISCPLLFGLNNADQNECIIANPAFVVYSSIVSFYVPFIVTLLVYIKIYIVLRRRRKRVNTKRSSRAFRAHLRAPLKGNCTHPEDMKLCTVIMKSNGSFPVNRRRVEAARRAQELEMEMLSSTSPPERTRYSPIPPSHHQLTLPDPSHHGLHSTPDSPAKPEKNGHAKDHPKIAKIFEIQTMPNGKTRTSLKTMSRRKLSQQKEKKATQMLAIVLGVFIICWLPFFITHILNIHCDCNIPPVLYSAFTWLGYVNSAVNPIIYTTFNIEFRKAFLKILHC
On to `CCOc1cc2c(cc1OCC)C(C(=O)O)C(c1ccc(OC)c(O)c1)N(C)C2=O` (stereo not given), for which the potentiation is -25.6% (inactive).

As to `O=C(Nc1ccc(S(=O)(=O)N2CCCCCC2)cc1)c1c(F)cccc1F`, the potentiation was 2.54% (inactive).

Regarding `Clc1ccc(C2CC(c3cccs3)n3ncnc3N2)cc1Cl` (stereo not given), the potentiation is -0.578% (inactive).

Take `O=C(CC1(O)C(=O)N(CN2CCOCC2)c2ccccc21)c1ccccc1` (stereo not given): the potentiation is -7.42% (inactive).

As for `Cc1n[nH]c(=O)nc1N/N=C/c1cccs1`, the potentiation is 36.2% (active).

On to `Cc1c(NC(=O)CSc2cccc3cccnc23)c(=O)n(-c2ccccc2)n1C`, for which the potentiation is 13.1% (inactive).

For the compound `CCOC(=O)c1oc2ccc(S(=O)(=O)n3nc(-c4ccccc4OC)cc3N)cc2c1C`, the potentiation was -0.8% (inactive).

As to `CCOc1ccc(C(=O)NCCCN2CCCC2=O)cc1`, the potentiation is 30.7% (active).

On to `COc1ccc(-c2cc(C(=O)N3CCN(c4ccc(F)cc4)CC3)no2)cc1`, for which the potentiation is -8.77% (inactive).

In the case of `COc1cccc(CNC(=O)c2ccc3c(Cl)c4c(nc3c2)CCCC4)c1`, the potentiation was -3.62% (inactive).

On to `CCN(c1ccccc1)S(=O)(=O)c1cc(C(=O)NCc2ccccn2)ccc1C`, for which the potentiation was -2.26% (inactive).

For the compound `CN1CCN(C(=O)/C(=C\c2cccs2)NC(=O)c2cccs2)CC1`, the potentiation was 15.2% (inactive).

In the case of `CCOC(=O)c1ccccc1NC(=O)CCc1c(C)nc2c(c1C)c(=O)n(C)c(=O)n2C`, the potentiation is -0.581% (inactive).

For `Cc1ccc(SCc2cc(=O)[nH]c(N3CCCCC3)n2)cc1`, the potentiation is -9.08% (inactive).

Consider `Cc1ccc(SCCSc2ncccn2)cc1`, for which the potentiation was -3.01% (inactive).

For `CCC(C)n1[nH]c(=O)cc1N` (stereo not given), the potentiation was 2.87% (inactive).

On to `Cc1cccc(N2CCN(C(=O)CN(C)S(=O)(=O)c3ccc4c(c3)CCC(=O)N4)CC2)c1C`, for which the potentiation was -3.34% (inactive).

Turning to `Cc1cccc(NC(c2cccc(F)c2)c2ccc3ccc(C)nc3c2O)n1` (stereo not given), the potentiation is 0.98% (inactive).

Turning to `Cc1ccc(NC(=O)c2nc(S(=O)(=O)Cc3cccc(C)c3)ncc2Cl)cc1`, the potentiation is -4.73% (inactive).

Take `C=CCn1c(SCn2nnc3ccccc3c2=O)nnc1-c1ccc(Cl)cc1`: the potentiation is 3.09% (inactive).

Consider `O=C(NCCc1ccc(F)cc1)c1ccc2nccnc2c1`, for which the potentiation was 1.21% (inactive).

For `COc1cccc(Cn2c(SCc3ccc(C(=O)N4CCCCC4)cc3)nc3ccncc32)c1`, the potentiation was 0.981% (inactive).

Take `COc1cn(CC(=O)Nc2cccc(C)c2C)c(CN2CCCCC2)cc1=O`: the potentiation is -2.25% (inactive).

As for `Cc1ccc(NC(=O)CSc2nc3c([nH]c4ccccc43)c(=O)n2-c2ccccc2)cc1Cl`, the potentiation was 0.276% (inactive).

On to `Cc1c(NC(=O)Nc2ccccc2Cl)sc(=S)n1C`, for which the potentiation was 37% (active).

As to `CN(C(=O)CSc1nnc(Nc2ccccc2)s1)C1CCS(=O)(=O)C1` (stereo not given), the potentiation is -2.37% (inactive).

Consider `Cc1sc(C2C(C#N)=C(N)N(c3cccc(Cl)c3)C3=C2C(=O)CCC3)cc1CN1CCOCC1` (stereo not given), for which the potentiation was -0.593% (inactive).

As to `CCOC(=O)c1c(C)[nH]c(C)c1S(=O)(=O)N1CCC(C(=O)Nc2ccc(C)c(Cl)c2)CC1`, the potentiation is 1.42% (inactive).

With `CCN(CC(=O)Nc1ccccc1OC)C(=O)Cn1cnc2ccccc2c1=O`, the potentiation was 11.8% (inactive).

For the compound `O=C(Nc1ccc(Br)cc1)c1cc2nc(-c3ccccc3)cc(-c3ccccc3)n2n1`, the potentiation was -4.38% (inactive).

As for `Cc1cc(O)c(C(c2ccccc2)N2CCN(c3ccccc3F)CC2)c(=O)n1Cc1ccco1` (stereo not given), the potentiation was -21.6% (inactive).

For `CCN1CCN(c2ccc(NC(=O)c3cnccn3)cc2)CC1`, the potentiation was -0.266% (inactive).

As for `CC(=O)NS(=O)(=O)c1ccc(NC(=S)NC(=O)C(C)(C)C)cc1`, the potentiation is 33.2% (active).

For the compound `Cc1cc(C)n(S(=O)(=O)c2cccc([N+](=O)[O-])c2)n1`, the potentiation was 2.11% (inactive).

Take `Cn1c(=O)[nH]c(=O)c2c1nc(N1CCCCCC1)n2CC(=O)c1ccccc1`: the potentiation is -3.5% (inactive).

As for `CCn1c2ccccc2c2cc(CN3CCN(Cc4cccc(Cl)c4)CC3)ccc21`, the potentiation was -11.2% (inactive).

Take `CCn1c(SCC(=O)N(C)C2CCS(=O)(=O)C2)nnc1-c1cccs1` (stereo not given): the potentiation is 43.3% (active).

As to `CCCCOc1ccc(CN2C(=O)C(=O)c3cc(Br)cc(C)c32)cc1OC`, the potentiation is 21.8% (inactive).

Take `O=C(Nc1ccc(-c2nnc(-c3ccccc3)o2)cc1)C1CCCO1` (stereo not given): the potentiation was 15.5% (inactive).

On to `COc1cc(Cl)ccc1Nc1ncc(C(=O)N2CCN(c3ccccc3OC)CC2)c2ccccc12`, for which the potentiation is -3.04% (inactive).

Consider `COc1cccc(C(c2c(O)cc(C)n(Cc3ccco3)c2=O)N2CCN(c3ccccc3)CC2)c1` (stereo not given), for which the potentiation is -2.97% (inactive).

In the case of `Cc1ccc(SCC2=NNC(=O)C2)cc1`, the potentiation was 31.9% (active).

Consider `CSc1ccc(CCNC(=O)c2ccc3c(c2)nc2n3CCOC2)cc1`, for which the potentiation is 8.52% (inactive).

As for `O=C(NCc1ccccn1)c1c(O)c2c([nH]c1=O)CCCC2`, the potentiation is 4.39% (inactive).

Regarding `CC1=CC(C)(C)NC(=S)N1NC(=O)c1ccccc1Cl`, the potentiation was 35.1% (active).

Turning to `Cc1cccc(NC(=O)C2CCN(S(=O)(=O)c3c(C)noc3/C=C/c3ccco3)CC2)c1`, the potentiation was 2.71% (inactive).

With `Cc1cc(C)cc(OCC(=O)Nc2c(C(=O)c3ccccc3)oc3ccccc23)c1`, the potentiation is -6.36% (inactive).

Regarding `CN(C)CCCn1c(-c2ccc(Cl)cc2)csc1=Nc1ccccc1`, the potentiation is -16.7% (inactive).

In the case of `COCCCNC(=S)NNC(=O)C(O)(c1ccccc1)c1ccccc1`, the potentiation was -5.53% (inactive).

For `COCc1c(C(=O)N/N=C/C2CC=CCC2)nnn1-c1nonc1N` (stereo not given), the potentiation was 5.51% (inactive).

Turning to `O=C(CCS(=O)(=O)c1ccccc1)N(Cc1cccnc1)c1nc2c(F)cccc2s1`, the potentiation was -2.05% (inactive).

Take `CC1CC(C)CN(CCCNC(=O)c2csc3c2CCCCC3)C1` (stereo not given): the potentiation was 30.4% (active).

On to `CCOc1ccc(CNCc2c(C(=O)O)c(C)n(Cc3cccc(OC)c3)c2C)cc1OC`, for which the potentiation was -3.84% (inactive).

In the case of `COc1ccccc1N1CCN(C(=O)c2cc(-c3ccc(Cl)c(Cl)c3)on2)CC1`, the potentiation is 69.4% (active).

Consider `CCCN(CCC)CCNC(=O)c1ccc2c(c1)NC(=O)C(CS(=O)(=O)Cc1cccc(Br)c1)N2` (stereo not given), for which the potentiation is 0.677% (inactive).

These data come from PubChem BioAssay AID485347 (National Center for Advancing Translational Sciences (NCATS), 2010).
